Where “and” joins values, the source holds several entries; their conditions need not be identical. Equal values may be shown once. This is part of a sample that, as a whole, favours compounds with a hit. Of some 83,000 tested, about 20% had one in any assay.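 Percent growth is the endpoint: 0 to 100 indicates growth inhibition (40 means 60% inhibition), 0 means no net growth, and negative values indicate cell death.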 Calls of active or inactive are those of the source. How the source made its calls: active means growth percent below 10; inactive means the rest.
Key:
Experiment in all cases: NCI-60 one-dose screen, 48 h (100 = growth as untreated, 0 = no growth, -100 = all killed)
[1] = system: NCI-H23 lung; details: 10 µM unless noted
[2] = system: NCI-H226 lung; details: 10 µM unless noted
[3] = system: NCI-H322M lung; details: 10 µM unless noted
[4] = system: HOP-62 NSCLC; details: 10 µM unless noted
[5] = system: NCI-H460 lung; details: 10 µM unless noted
[6] = system: HOP-92 NSCLC; details: 10 µM
[7] = system: NCI-H522 lung; details: 10 µM
[8] = system: A549/ATCC NSCLC; details: 10 µM unless noted
[9] = system: 786-0 renal; details: 10 µM unless noted
[10] = system: COLO 205 colon; details: 10 µM unless noted
[11] = system: DU-145 prostate; details: 10 µM unless noted
[12] = system: K-562 leukemia; details: 10 µM unless noted
[13] = system: MALME-3M melanoma; details: 10 µM unless noted
[14] = system: MDA-MB-231 breast; details: 10 µM unless noted
[15] = system: RXF 393 renal; details: 10 µM unless noted
[16] = system: SF-268 CNS; details: 10 µM unless noted
[17] = system: SF-295 CNS; details: 10 µM unless noted
[18] = system: SF-539 CNS; details: 10 µM unless noted
[19] = system: UACC-257 melanoma; details: 10 µM unless noted
[20] = system: M14 melanoma; details: 10 µM unless noted

CC1CCC2(C(=O)O)CCC3(C)C(=CCC4C5(C)CCC(O)C(C)(C)C5CCC43C)C2C1C (stereo not drawn)
growth [1]: 91.9% (inactive) and 88.2% (inactive)
growth [2]: 67.9% (inactive) and 98% (inactive)
growth [3]: 67.3% (inactive) and 92.7% (inactive)
growth [4]: 5.46% (active) and 102% (inactive)
growth [5]: 44.5% (inactive) and 89.9% (inactive)
growth [6]: 42.5% (inactive) and 65.8% (inactive)
growth [7]: 31.1% (inactive) and 84.1% (inactive)
growth [8]: 24% (inactive) and 75.4% (inactive)
growth [9]: -31.3% (active) and 76.1% (inactive)
growth [10]: 78.5% (inactive) and 110% (inactive)
growth [11]: 44% (inactive) and 75.8% (inactive)
growth [12]: 14.4% (inactive) and 62.6% (inactive)
growth [13]: 81.4% (inactive) and 88.9% (inactive)
growth [14]: 28.1% (inactive) and 71.6% (inactive)
growth [15]: 40.9% (inactive) and 79.5% (inactive)
growth [16]: 28.9% (inactive) and 75.7% (inactive)
growth [17]: 28% (inactive) and 89.7% (inactive)
growth [18]: 43.1% (inactive) and 79% (inactive)
growth [19]: 39.8% (inactive) and 90.1% (inactive)
growth [20]: 41.1% (inactive)

CC(C)NCC(O)c1ccc(O)c(O)c1 (stereo not drawn)
growth [1]: 98.6% (inactive) and 68.3% (inactive) and 98.2% (inactive)
growth [2]: 88.4% (inactive) and 114% (inactive) and 98.8% (inactive)
growth [3]: 92.1% (inactive) and 96.7% (inactive) and 106% (inactive)
growth [4]: 97.9% (inactive) and 90.6% (inactive) and 86.7% (inactive)
growth [5]: 108% (inactive) and 101% (inactive) and 105% (inactive)
growth [6]: 60.1% (inactive) and 59% (inactive) and 68.4% (inactive)
growth [7]: 82.4% (inactive) and 140% (inactive)
growth [8]: 106% (inactive) and 119% (inactive) and 103% (inactive)
growth [9]: 94.9% (inactive) and 90.6% (inactive) and 99.7% (inactive)
growth [10]: 107% (inactive) and 114% (inactive) and 104% (inactive)
growth [11]: 110% (inactive) and 119% (inactive) and 103% (inactive)
growth [12]: 112% (inactive) and 101% (inactive)
growth [13]: 101% (inactive) and 88.7% (inactive) and 141% (inactive)
growth [14]: 84% (inactive) and 78.9% (inactive) and 85.1% (inactive)
growth [15]: 103% (inactive) and 105% (inactive)
growth [16]: 102% (inactive) and 106% (inactive) and 86.6% (inactive)
growth [17]: 108% (inactive) and 110% (inactive) and 105% (inactive)
growth [18]: 95.9% (inactive) and 87.7% (inactive) and 85.6% (inactive)
growth [19]: 109% (inactive) and 102% (inactive)
growth [20]: 98.1% (inactive) and 96.8% (inactive) and 113% (inactive)

O=C1c2c(O)ccc(O)c2C(=O)c2c(NCCNCCO)ccc(NCCNCCO)c21
growth [1]: -59% (active) and -79.5% (active)
growth [2]: -55.7% (active) and -60.1% (active)
growth [3]: -29.2% (active) and -9.24% (active)
growth [4]: -53.4% (active) and -65.5% (active)
growth [5]: -57% (active) and -52.8% (active)
growth [6]: -56.9% (active)
growth [7]: -91.7% (active) and -66.8% (active)
growth [8]: -51.4% (active) and -77.6% (active)
growth [9]: -15.8% (active) and -50.5% (active)
growth [10]: -69.5% (active) and -74.4% (active)
growth [11]: -36.8% (active) and -51.3% (active)
growth [12]: -5.45% (active) and -77.6% (active)
growth [13]: -64.6% (active) and -88.2% (active)
growth [14]: -84.3% (active) and -77.3% (active)
growth [15]: -86.4% (active) and -68.9% (active)
growth [16]: -73% (active) and -80% (active)
growth [17]: -37.8% (active) and -39.6% (active)
growth [18]: -38.4% (active) and -84% (active)
growth [19]: -4.02% (active) and -47.7% (active)
growth [20]: -79.7% (active) and -97.7% (active)

O=c1n(CC2CO2)c(=O)n(CC2CO2)c(=O)n1CC1CO1 (stereo not drawn)
growth [1]: 69.2% (inactive)
growth [2]: 80.1% (inactive)
growth [3]: 70.4% (inactive)
growth [4]: 57% (inactive)
growth [5]: 19.2% (inactive)
growth [6]: 75.9% (inactive)
growth [7]: 45.1% (inactive)
growth [8]: 44.3% (inactive)
growth [9]: 44.7% (inactive)
growth [10]: 74.8% (inactive)
growth [11]: 25.7% (inactive)
growth [12]: 81.3% (inactive)
growth [13]: 70.7% (inactive)
growth [14]: 107% (inactive)
growth [15]: 64.2% (inactive)
growth [16]: 47.9% (inactive)
growth [17]: 13.9% (inactive)
growth [18]: 28.6% (inactive)
growth [19]: 61.4% (inactive)
growth [20]: 61.9% (inactive)

Cc1cc2ccccc2cn1
growth [1]: 97.1% (inactive) and 114% (inactive)
growth [2]: 95.7% (inactive) and 96% (inactive)
growth [3]: 101% (inactive) and 98.4% (inactive)
growth [4]: 101% (inactive)
growth [5]: 107% (inactive) and 108% (inactive)
growth [6]: 94.4% (inactive) and 101% (inactive)
growth [7]: 109% (inactive)
growth [8]: 101% (inactive) and 118% (inactive)
growth [9]: 105% (inactive) and 111% (inactive)
growth [10]: 110% (inactive) and 119% (inactive)
growth [11]: 114% (inactive) and 122% (inactive)
growth [12]: 118% (inactive) and 102% (inactive)
growth [13]: 101% (inactive) and 100% (inactive)
growth [14]: 97.9% (inactive) and 107% (inactive)
growth [15]: 104% (inactive)
growth [16]: 101% (inactive) and 134% (inactive)
growth [17]: 100% (inactive) and 90.3% (inactive)
growth [18]: 102% (inactive) and 98.7% (inactive)
growth [19]: 97.3% (inactive)
growth [20]: 107% (inactive) and 111% (inactive)

O=c1[nH]cnc2c1ncn2C1OC(CO)C(O)C1O (stereo not drawn)
growth [1]: 116% (inactive) and 104% (inactive) and 109% (inactive)
growth [2]: 108% (inactive) and 103% (inactive) and 97.4% (inactive)
growth [3]: 112% (inactive) and 137% (inactive) and 102% (inactive)
growth [4]: 104% (inactive) and 110% (inactive) and 96.5% (inactive)
growth [5]: 109% (inactive) and 122% (inactive) and 106% (inactive)
growth [6]: 84.1% (inactive) and 79.4% (inactive) and 115% (inactive)
growth [7]: 107% (inactive) and 100% (inactive) and 93.2% (inactive)
growth [8]: 112% (inactive) and 102% (inactive) and 107% (inactive)
growth [9]: 106% (inactive) and 111% (inactive) and 107% (inactive)
growth [10]: 114% (inactive) and 118% (inactive) and 113% (inactive)
growth [11]: 126% (inactive) and 133% (inactive) and 112% (inactive)
growth [12]: 105% (inactive) and 108% (inactive) and 113% (inactive)
growth [13]: 131% (inactive) and 124% (inactive) and 110% (inactive)
growth [14]: 110% (inactive) and 105% (inactive) and 108% (inactive)
growth [15]: 129% (inactive) and 118% (inactive)
growth [16]: 114% (inactive) and 112% (inactive) and 94.2% (inactive)
growth [17]: 124% (inactive) and 111% (inactive) and 88.8% (inactive)
growth [18]: 113% (inactive) and 96.1% (inactive)
growth [19]: 104% (inactive) and 119% (inactive)
growth [20]: 100% (inactive) and 107% (inactive) and 98.2% (inactive)

CC(=O)OC(C)C(=O)NCC(C)O (stereo not drawn)
growth [1]: 100% (inactive)
growth [3]: 90.7% (inactive)
growth [4]: 100% (inactive)
growth [5]: 98.2% (inactive)
growth [6]: 98% (inactive)
growth [7]: 109% (inactive)
growth [8]: 108% (inactive)
growth [9]: 94.9% (inactive)
growth [10]: 107% (inactive)
growth [11]: 104% (inactive)
growth [12]: 97.9% (inactive)
growth [13]: 108% (inactive)
growth [14]: 124% (inactive)
growth [15]: 113% (inactive)
growth [16]: 100% (inactive)
growth [18]: 102% (inactive)
growth [19]: 108% (inactive)
growth [20]: 97.8% (inactive)

CC(C)C(C)(C)c1ccc(O)cc1
growth [1]: 103% (inactive)
growth [2]: 99.3% (inactive)
growth [3]: 102% (inactive)
growth [4]: 104% (inactive)
growth [5]: 104% (inactive)
growth [7]: 99.7% (inactive)
growth [8]: 102% (inactive)
growth [10]: 108% (inactive)
growth [11]: 107% (inactive)
growth [12]: 50.4% (inactive)
growth [13]: 107% (inactive)
growth [14]: 108% (inactive)
growth [15]: 112% (inactive)
growth [16]: 99.8% (inactive)
growth [17]: 118% (inactive)
growth [18]: 99.4% (inactive)
growth [19]: 104% (inactive)
growth [20]: 105% (inactive)

N#CC(C#N)N=Nc1cc(Cl)ccc1Cl
growth [1]: 106% (inactive)
growth [2]: 104% (inactive)
growth [4]: 104% (inactive)
growth [5]: 102% (inactive)
growth [7]: 89.8% (inactive)
growth [8]: 98.4% (inactive)
growth [9]: 102% (inactive)
growth [10]: 110% (inactive)
growth [11]: 111% (inactive)
growth [12]: 95.3% (inactive)
growth [14]: 91.7% (inactive)
growth [15]: 115% (inactive)
growth [16]: 95% (inactive)
growth [18]: 99.8% (inactive)
growth [19]: 92% (inactive)
growth [20]: 98.5% (inactive)

ClCCOCCOc1ccc(C2CCCCC2)cc1
growth [1]: 113% (inactive)
growth [2]: 92.4% (inactive)
growth [3]: 121% (inactive)
growth [4]: 92.3% (inactive)
growth [5]: 106% (inactive)
growth [6]: 87.9% (inactive)
growth [7]: 93.8% (inactive)
growth [8]: 86.6% (inactive)
growth [9]: 88.8% (inactive)
growth [10]: 111% (inactive)
growth [11]: 102% (inactive)
growth [12]: 118% (inactive)
growth [14]: 103% (inactive)
growth [15]: 101% (inactive)
growth [16]: 109% (inactive)
growth [17]: 97.1% (inactive)
growth [18]: 102% (inactive)
growth [19]: 91.2% (inactive)
growth [20]: 108% (inactive)

Brc1ccc(SSc2ccc(Br)cc2)cc1
growth [1]: 72.5% (inactive)
growth [2]: 93.7% (inactive)
growth [3]: 91.8% (inactive)
growth [4]: 75.3% (inactive)
growth [5]: 68.1% (inactive)
growth [6]: 98.4% (inactive)
growth [7]: 85.2% (inactive)
growth [8]: 66.7% (inactive)
growth [9]: 59% (inactive)
growth [10]: 90.6% (inactive)
growth [11]: 93.6% (inactive)
growth [12]: 89.9% (inactive)
growth [13]: 74.8% (inactive)
growth [15]: 74.6% (inactive)
growth [16]: 58.9% (inactive)
growth [17]: 52.2% (inactive)
growth [18]: 56.1% (inactive)
growth [19]: 97.7% (inactive)
growth [20]: 68.7% (inactive)

CC1CCC2(OC1)OC1CC3C4CC=C5CC(O)CCC5(C)C4CCC3(C)C1C2C (stereo not drawn)
growth [1]: 104% (inactive)
growth [2]: 92.2% (inactive)
growth [3]: 113% (inactive)
growth [4]: 66.6% (inactive)
growth [5]: 103% (inactive)
growth [6]: 26.6% (inactive)
growth [7]: 103% (inactive)
growth [8]: 27.3% (inactive)
growth [10]: 111% (inactive)
growth [11]: 107% (inactive)
growth [12]: 97.3% (inactive)
growth [13]: 120% (inactive)
growth [14]: 100% (inactive)
growth [16]: 89.6% (inactive)
growth [17]: 119% (inactive)
growth [18]: 91.2% (inactive)
growth [19]: -3.06% (active)
growth [20]: 102% (inactive)
